{"source": "PubChem BioAssay", "note": "Inconclusive results are not listed. Unmarked numbers belong to inactive results. Active and inactive are the calls of the source.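 How the source made its calls: active means cell viability at or below a set limit in both duplicate runs, the limit being the all-compound median minus 4 SD (cut at about 23% in these data, passing the limit was not always enough); inconclusive means no clear call, values can overlap the other calls; inactive means the rest.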"}
{"assay": "viability of HCT116 without oncogenic beta-catenin – human colon tumor cells, pilot screen (AID 823);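 further: 0% = wells killed by 20 µM Hyamine and 100% = untreated DMSO cell wells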", "settings": "HCT116 beta-catenin knockout viability, CellTiter-Glo, 60 h; at 10 µM; active compounds read low"}
{"smiles": "COc1ccc2oc(C(=O)C3CC3)c(NC(=O)CCCN3C(=O)c4ccccc4C3=O)c2c1", "viability": "102%"}
{"smiles": "CCOC(=O)c1sc(NC(C)=O)cc1C", "viability": "115%"}
{"smiles": "CCNc1nc2c(c(=O)[nH]c(=O)n2C)n1CC(C)C", "viability": "106%"}
{"smiles": "COc1ccc(C(=O)c2cnc(C(C)C)n2C)cc1", "viability": "98.2%"}
{"smiles": "Cc1cnc(N)c2c(=O)oc3ccccc3c12", "viability": "103%"}
{"smiles": "CN(C)C(CNC(=O)c1cccs1)c1cccnc1", "note": "(stereo not given)", "viability": "105%"}
{"smiles": "Cc1nn(Cc2ccc(Cl)c(Cl)c2)c(C)c1NC(=O)c1cc(C2CC2)on1", "viability": "79%"}
{"smiles": "CCOC(=O)c1cnc2c(C#N)c(C)nn2c1-c1ccccc1", "viability": "94%"}
{"smiles": "CC(=O)N(Cc1ccco1)C1(C(=O)NC2CCCCC2)CCCCC1", "viability": "94.9%"}
{"smiles": "CN(C(=O)c1ccc(=O)[nH]c1)C1(C(=O)NC2CCCCC2)CCCCC1", "viability": "95.7%"}
{"smiles": "Cc1cccc(OCc2nnc(SCC(=O)Nc3ccc(C)c(C)c3)o2)c1", "viability": "102%"}
{"smiles": "CCOCCCNC(=O)c1cn(C)c2ccc(S(=O)(=O)N(C)C3CCCCC3)cc2c1=O", "viability": "108%"}
{"smiles": "CCCCn1c(NC(=O)c2ccccc2)nc2ccccc21", "viability": "22.1% (active)"}
{"smiles": "COc1cc(OC)cc(-c2cc3nc(C)c(CCC(=O)O)c(C)n3n2)c1", "viability": "96.6%"}
{"smiles": "CCc1cccc(Nc2cc(C)nc3ncnn23)c1", "viability": "99.8%"}
{"smiles": "CCCc1ccc(Oc2c(-c3ccc(O)c(C)c3O)n[nH]c2C)cc1", "viability": "72.3%"}
{"smiles": "CC(=O)Nc1ccc(S(=O)(=O)c2ccc(N)cc2)cc1N", "viability": "104%"}
{"smiles": "COc1c2c(nc3ccccc13)OC(C(C)(O)COC(C)=O)C2", "note": "(stereo not given)", "viability": "98.6%"}
{"smiles": "O=C(Nc1ccc(N2CCCCC2)cc1)c1cncc(Br)c1", "viability": "100%"}
{"smiles": "Cc1ccc2oc(=O)c3cnn(CC(=O)NC4CCCCC4C)c3c2c1", "note": "(stereo not given)", "viability": "95.1%"}
{"smiles": "CC1(C)CC(NC(=O)C23CCC(C)(C(=O)C2)C3(C)C)CC(C)(C)N1", "note": "(stereo not given)", "viability": "96.2%"}
{"smiles": "CC1(C)CC2(CC(C)(C)N1)OC(=O)N1CCc3ccccc3C12C", "note": "(stereo not given)", "viability": "106%"}
{"smiles": "COc1ccc(-n2nnnc2S(=O)(=O)CC(=O)N2CCCCC2)cc1", "viability": "1.47% (active)"}
{"smiles": "CCCCCSc1nc2c(c(=O)[nH]c(=O)n2C)n1CCc1ccccc1", "viability": "69.6%"}
{"smiles": "COc1cc2c(cc1OC)C1=C(C#N)CN(CC(=O)O)CN1CC2", "viability": "106%"}
{"smiles": "CC(=O)Nc1ccc(S(=O)(=O)N2CCN(c3cccc(C)c3C)CC2)cc1", "viability": "35.8%"}
{"smiles": "C=C(C)CSc1nc2c(c(=O)[nH]c(=O)n2C)n1CCC(C)C", "viability": "80.8%"}
{"smiles": "Cn1c(Cn2c(=O)sc3ccccc32)nnc1SCC(=O)Nc1ccccc1F", "viability": "104%"}
{"smiles": "COC(=O)/C=C(\\C)NC(=O)c1cccs1", "viability": "101%"}
{"smiles": "COc1cccc(NC(=O)c2ccncc2)c1", "viability": "94.3%"}
{"smiles": "CCCCN(C(=O)NC(=O)Nc1nc2ccc(OC)cc2s1)S(C)(=O)=O", "viability": "92.6%"}
{"smiles": "CC(C)N1C(=O)C2C(c3ccccc3O)NC(C)(C(=O)O)C2C1=O", "note": "(stereo not given)", "viability": "101%"}
{"smiles": "Cc1cccn2c(=O)c3cc(C(=O)NCCCN4CCOCC4)n(C)c3nc12", "viability": "93.1%"}
{"smiles": "Cc1csc2nc(CNS(=O)(=O)c3ccc4c(c3)OCCO4)cn12", "viability": "91.9%"}
{"smiles": "CCN(C(=O)CSc1nnnn1-c1cc(C)ccc1OC)C1CCS(=O)(=O)C1", "note": "(stereo not given)", "viability": "99%"}
{"smiles": "O=C1C2CCCN2C(c2ccc(F)cc2)N1c1cccc(Cl)c1", "note": "(stereo not given)", "viability": "102%"}
{"smiles": "O=C(Nc1ccc2nc(-c3cccnc3)[nH]c2c1)c1ccco1", "viability": "100%"}
{"smiles": "CCOC(=O)Cc1csc(NC(=O)CN2C(=O)c3ccccc3S2(=O)=O)n1", "viability": "96.9%"}
{"smiles": "Brc1cccc(-c2nc(-c3ccncc3)no2)c1", "viability": "90.4%"}
{"smiles": "COc1ccc(N(CC(=O)NC2CCCCC2)S(=O)(=O)c2cccnc2)cc1", "viability": "99.6%"}
